Compounds with a hit are over-represented: about 5.5% of the library has one in this group of screens.
Gal4-VP16 FLuc: inhibits Gal4-VP16 luciferase reporter, ROR gamma counter-screen. Potency, µM (top dose mostly 53.6 µM), for the others: at the highest dose activity, negative = inhibition, hits mostly inhibitors. 310,000 tested, 3.5% active. Drosophila S2 Gal4-VP16 UAS-luciferase, luminescence, 20 h;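 also: Gal4-VP16 expression switched on by copper sulfate through the metallothionein promoter; potency is read from the fitted curve at half-maximal effect; % is scaled to controls: 0 for no effect and ±100 for the full control effect; nearly all actives have a fitted effect of over 50% in size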
RORgamma inh: blocks mouse ROR gamma transcriptional activity; 310,000 tested, 5.4% active; Drosophila S2 Gal4-RORgamma UAS-luciferase reporter, 20 h; Potency, µM (highest dose often 53.6 µM), for inactives: at the highest dose activity change, negative = inhibition, usual class: inhibitors; also: potency is read from the fitted curve at half-maximal effect; % is scaled to controls: 0 for no effect and ±100 for the full control effect; nearly all actives have a fitted effect of over 60% in size
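Luminescence from a UAS-regulated Photinus luciferase reporter in stably transfected Drosophila Schneider cells is measured; decreased signal marks ROR gamma inhibition. Fusion expression is induced by 700 uM copper sulfate for 20 hr.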
MBNL1 CUG block: blocks human MBNL1 binding to CUG repeat RNA. TR-FRET MBNL1-His/biotin-(CUG)12 binding, 665/545 ratio. Potency, µM (titrated, usually from 57.5 µM), without a hit: at the top dose activity change, negative = inhibition, usual class: inhibitors. 280,000 tested, 0.036% active. AID 2675; active = well fitted inhibition curve with a large enough effect in the signal ratio, with a control signal flat, not every such curve was filed as active; inconclusive = small, poorly fitted or top-dose-only effect, or effect the other way, or a change in a side signal; inactive = no such curve, though single readings can be large or run the other way; the % refers to the signal ratio; also: potency is read from the fitted curve at half-maximal effect; % is scaled to controls: 0 for no effect and ±100 for the full control effect
Target sequence (Q9NR56 whole entry, looked up): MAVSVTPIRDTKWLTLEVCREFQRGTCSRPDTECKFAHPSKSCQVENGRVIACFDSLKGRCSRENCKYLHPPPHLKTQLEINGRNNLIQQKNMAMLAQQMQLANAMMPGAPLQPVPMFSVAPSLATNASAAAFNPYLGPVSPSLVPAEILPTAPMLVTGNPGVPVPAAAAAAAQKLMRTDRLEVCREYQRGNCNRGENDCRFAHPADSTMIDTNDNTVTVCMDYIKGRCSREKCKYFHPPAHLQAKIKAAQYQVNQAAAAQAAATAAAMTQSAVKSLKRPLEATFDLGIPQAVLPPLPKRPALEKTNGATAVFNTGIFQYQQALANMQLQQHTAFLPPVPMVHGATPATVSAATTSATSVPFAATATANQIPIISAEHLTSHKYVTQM
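Ratiometric TR-FRET (665 over 545 nm, excitation 340 nm) tracks disruption of MBNL1-His/biotin-(CUG)12 complex after 60 min at room temperature, with compounds at 92 nM to 58 uM final.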
CtBP-E1A blk: inhibitors of CtBP/E1A interaction. 340,000 tested, 0.49% active. activity change, % (no concentration beside the values). AID 651724. AlphaScreen GST-E1A/His-CtBP binding, 1536-well; active compounds read low; in the data active = activity change below about -65%; inconclusive = mostly about -30% to -63%; also: % is scaled to controls: 0 for no effect and ±100 for the full control effect
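Protein mix (5X: 125 nM each GST-E1A, His-CtBP) was incubated with pinned compound 2 h at 37 deg C in dark, in 50 mM Tris pH 8.0 buffer with 300 mM NaCl. Glutathione donor and nickel acceptor beads followed; AlphaScreen signal read after 1 h.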
CBFb-RUNX1 inh: inhibitors of human CBF-beta and RUNX1 interaction; AID 1477; 230,000 tested, under 10 active; AlphaScreen CBFb-His/RUNX1-biotin binding, biochemical; Potency, µM (highest dose often 59.8 µM), for inactives: at the top dose activity, negative = inhibition, most hits filed as inhibitors; Q01196+Q13951; also: % of control where 0% means no effect
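Read-out: AlphaScreen. Format: His-CBF-beta with biotinylated RUNX1 (30 nM each) preincubated 20 min, compound 15 min, Ni-chelate plus streptavidin beads 90 min; room temperature throughout.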
Six1-Eya2 blk: Six1/Eya2 interaction inhibition | activity change, % (no concentration beside the values) | AID 651725 | 360,000 tested, 0.56% active | Q15475+O00167 | AlphaScreen GST-Six1/His-Eya2 binding, biochemical; active compounds read low; in the data active = activity change below about -65%; inconclusive = mostly about -30% to -63%; also: % is scaled to controls: 0 for no effect and ±100 for the full control effect
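AlphaScreen with GST-Six1 and His-Eya2 (5X mix: 250 nM and 500 nM), glutathione donor and nickel acceptor beads; buffer 50 mM Tris pH 8.0, 300 mM NaCl, 1 mM TCEP; 1 h at 37 C in the dark.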
Active calls of the source: *. Unless noted, calls follow the shape of the dose curve; as a rule, active = well fitted curve in the direction sought with a large enough effect; inconclusive = small, poorly fitted or top-dose-only effect, or another doubt; inactive = no such curve, though single readings can be large; an effect the other way counts as inactive or inconclusive.

How did CCC(=O)NC(c1ccccc1OC)c1ccc2cccnc2c1O (configuration not stated) do in these assays?
Gal4-VP16 FLuc: 5µM*; RORgamma inh: 5µM*; MBNL1 CUG block: -4%; CtBP-E1A blk: inconclusive; Six1-Eya2 blk: -88*

How did O=C(Nc1nccs1)c1ccccn1 do in these assays?
Gal4-VP16 FLuc: 13µM*; RORgamma inh: 2.5µM*; MBNL1 CUG block: -1%; CtBP-E1A blk: inconclusive; CBFb-RUNX1 inh: -25%; Six1-Eya2 blk: -87*

What do the screens show for `CCc1cccc(OCC(=O)Nc2cc(S(=O)(=O)N3CCOCC3)ccc2N2CCCC2)c1`?
Gal4-VP16 FLuc: 24%; RORgamma inh: 36%; MBNL1 CUG block: -10%; CtBP-E1A blk: -3; Six1-Eya2 blk: -8

What do the screens show for `CC1(C)CC(=O)C2=C(C1)N(Cc1ccccc1)C(=O)C2(NC(=O)C(C)(C)C)C(F)(F)F` (configuration not stated)?
Gal4-VP16 FLuc: 2%; RORgamma inh: 11µM*; MBNL1 CUG block: 3%; CtBP-E1A blk: -7; CBFb-RUNX1 inh: 0%; Six1-Eya2 blk: 0

Results for Cc1ccc(C(=O)NCCS(=O)(=O)N2CCN(c3ccccc3F)CC2)cc1[N+](=O)[O-] ?
Gal4-VP16 FLuc: -3%; RORgamma inh: 8%; MBNL1 CUG block: 11%; CtBP-E1A blk: -1; Six1-Eya2 blk: -6

How did CN(C)c1ccc(/C=C2\N=C(C(C)(C)C)OC2=O)cc1 do in these assays?
Gal4-VP16 FLuc: inconclusive; RORgamma inh: 1%; MBNL1 CUG block: 8%; Six1-Eya2 blk: 4

Results for CCCc1nc(SCC(=O)Nc2nccs2)c2ccccc2n1 ?
Gal4-VP16 FLuc: -2%; RORgamma inh: 1%; MBNL1 CUG block: 18%; CtBP-E1A blk: 5; Six1-Eya2 blk: 6

What do the screens show for `C=CCOc1ccccc1CNc1ccc2c(c1)OCCO2`?
Gal4-VP16 FLuc: inconclusive; RORgamma inh: 4.5µM*; MBNL1 CUG block: 15%; CtBP-E1A blk: -4; CBFb-RUNX1 inh: -11%; Six1-Eya2 blk: -3

Results for Cn1c(=O)c2c3c(sc2n2cnnc12)CCC3 ?
Gal4-VP16 FLuc: -12%; RORgamma inh: 5%; MBNL1 CUG block: -6%; CtBP-E1A blk: -15; CBFb-RUNX1 inh: -4%; Six1-Eya2 blk: -26

Results for CCS(=O)(=O)c1ccc(OC)c(N=Nc2ccc(O)c3ncccc23)c1 ?
Gal4-VP16 FLuc: inconclusive; RORgamma inh: 1µM*; MBNL1 CUG block: inconclusive; CtBP-E1A blk: -96*; Six1-Eya2 blk: -92*

Results for Cc1cccc(OCCC(=O)NNC(=O)c2ccoc2C)c1 ?
Six1-Eya2 blk: 1

How did COC(=O)c1nnc(C(=O)NCc2ccccc2)c2[nH]c3ccc(OC)cc3c12 do in these assays?
Gal4-VP16 FLuc: -5%; RORgamma inh: 10%; CBFb-RUNX1 inh: -10%

Results for CC(C)Oc1cccc(C(=O)NC(=S)N2CCN(c3ccc(C(F)(F)F)cc3[N+](=O)[O-])CC2)c1 ?
Gal4-VP16 FLuc: 1.1µM*; RORgamma inh: 0.45µM*; MBNL1 CUG block: 0%; CtBP-E1A blk: inconclusive; CBFb-RUNX1 inh: inconclusive; Six1-Eya2 blk: inconclusive

How did Cc1ccccc1CS(=O)(=O)c1nnc([C@H](Cc2ccccc2)NC(=O)OC(C)(C)C)o1 do in these assays?
Gal4-VP16 FLuc: 3.2µM*; RORgamma inh: -16%; MBNL1 CUG block: -10%; CtBP-E1A blk: -4; CBFb-RUNX1 inh: -1%; Six1-Eya2 blk: 4

Results for C=CCn1c(-c2ccc(S(=O)(=O)N3CCOCC3)cc2)csc1=Nc1ccccc1 ?
Gal4-VP16 FLuc: 14µM*; RORgamma inh: -7%; MBNL1 CUG block: 4%; CtBP-E1A blk: inconclusive; CBFb-RUNX1 inh: -16%; Six1-Eya2 blk: inconclusive

How did C=CCN(CC=C)S(=O)(=O)c1ccc(C(=O)Nc2nnc(COC)o2)cc1 do in these assays?
Gal4-VP16 FLuc: 7.1µM*; RORgamma inh: 2µM*; CBFb-RUNX1 inh: -15%; Six1-Eya2 blk: -23

How did CCOc1cc(/C=N/O)ccc1OCc1ccc(F)cc1 do in these assays?
Gal4-VP16 FLuc: -21%; RORgamma inh: 8%; MBNL1 CUG block: -2%; CtBP-E1A blk: -2; CBFb-RUNX1 inh: -3%; Six1-Eya2 blk: 2

How did CCc1nnc(NC(=O)c2ccc(S(=O)(=O)N(CCOC)CCOC)cc2)s1 do in these assays?
Gal4-VP16 FLuc: 16%; RORgamma inh: 1%; MBNL1 CUG block: 39%; CtBP-E1A blk: -4; CBFb-RUNX1 inh: 1%; Six1-Eya2 blk: 5

What do the screens show for `CCn1c(=N)n(CC(=O)C23CC4CC(CC(C4)C2)C3)c2ccccc21`?
Gal4-VP16 FLuc: 8.9µM*; RORgamma inh: 4µM*; MBNL1 CUG block: -6%; CtBP-E1A blk: -14; CBFb-RUNX1 inh: -19%; Six1-Eya2 blk: -2

Results for Oc1ccc(NCc2cccc(OCc3ccccc3)c2)cc1 ?
Gal4-VP16 FLuc: inconclusive; RORgamma inh: 11µM*; MBNL1 CUG block: inconclusive; CBFb-RUNX1 inh: -27%; Six1-Eya2 blk: -20

Results for COc1ccccc1NS(=O)(=O)c1ccc(-c2cnc(C3CC3)o2)cc1 ?
Gal4-VP16 FLuc: -1%; RORgamma inh: -6%; MBNL1 CUG block: -7%; Six1-Eya2 blk: -15

Results for Cc1[nH]n(C(N)=S)c(=O)c1N=Nc1cc(-c2ccc(Br)cc2)[nH]n1 ?
Gal4-VP16 FLuc: -9%; RORgamma inh: 1.6µM*; MBNL1 CUG block: 2%; CtBP-E1A blk: -7; CBFb-RUNX1 inh: -5%; Six1-Eya2 blk: -17

How did CCc1cnc(Nc2nc(C(N)Cc3ccc(Cl)cc3)cs2)nc1 (configuration not stated) do in these assays?
CtBP-E1A blk: -23; Six1-Eya2 blk: -23

What do the screens show for `CC(C)C[C@H](NC(=O)[C@H](CC(C)C)NC(=O)[C@H](Cc1ccccc1)NC(=O)[C@@H](N)CO)C(=O)N[C@@H](CCCN=C(N)N)C(=O)N[C@@H](CC(N)=O)C(=O)O`?
Gal4-VP16 FLuc: -2%; RORgamma inh: 21%; CBFb-RUNX1 inh: 13%

What do the screens show for `COC(=O)/C=C/c1c(C)nc(NCc2ccccc2)nc1Cl`?
Gal4-VP16 FLuc: -14%; RORgamma inh: -8%; MBNL1 CUG block: 16%; CtBP-E1A blk: -5; Six1-Eya2 blk: -6

What do the screens show for `COc1cccc(NS(=O)(=O)c2ccc(Br)s2)c1`?
Gal4-VP16 FLuc: 4.5µM*; RORgamma inh: 3.5µM*; MBNL1 CUG block: -3%; CtBP-E1A blk: -5; CBFb-RUNX1 inh: 0%; Six1-Eya2 blk: 6

Assay outcomes (PubChem BioAssay)
